# Test results taken from PubChem BioAssay AID1210 (NMMLSC, 2008).
# Activity calls are given as the source filed them.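 Rule for the calls: active = blocks over 70% of labeled estradiol binding at 10 µM, or over a set limit at 100 nM; inactive = the rest.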
# Molecular target: Estrogen receptor beta (Homo sapiens) (UniProt Q92731)
# Assay: ERbeta ligand binders by competition, primary screen, cell-based, Cos7 ERbeta-GFP, flow cytometry (AID 1210);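 note: 0% = DMSO vehicle wells and 100% = complete loss of labeled estradiol signal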
# Conditions: fluorescent estrogen binding, at 10 µM, stronger effect = higher value
# Sequence of Estrogen receptor beta (Homo sapiens) (Q92731 whole entry, looked up): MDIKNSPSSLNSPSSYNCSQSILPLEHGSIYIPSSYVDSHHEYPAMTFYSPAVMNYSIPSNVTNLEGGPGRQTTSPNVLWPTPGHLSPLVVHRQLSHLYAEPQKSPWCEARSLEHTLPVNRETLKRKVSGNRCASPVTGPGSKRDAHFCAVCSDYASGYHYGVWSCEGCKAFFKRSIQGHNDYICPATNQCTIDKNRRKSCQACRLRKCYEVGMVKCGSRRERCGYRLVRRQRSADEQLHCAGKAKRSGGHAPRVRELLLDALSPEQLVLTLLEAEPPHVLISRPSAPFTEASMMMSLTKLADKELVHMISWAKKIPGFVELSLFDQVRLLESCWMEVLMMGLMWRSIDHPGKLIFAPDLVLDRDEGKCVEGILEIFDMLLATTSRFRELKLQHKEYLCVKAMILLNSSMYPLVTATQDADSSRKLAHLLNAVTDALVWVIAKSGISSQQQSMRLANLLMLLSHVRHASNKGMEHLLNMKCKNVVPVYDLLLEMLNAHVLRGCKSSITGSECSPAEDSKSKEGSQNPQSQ
row,Structure (SMILES),inhibition
1,COc1ccc(NC(=O)C(c2ccccc2)N(C)C(=O)c2ccc(=O)[nH]c2)cc1 (centres undefined),17% (inactive)
2,COc1ccc(NC(=O)c2ccco2)cc1N,69% (inactive)
3,C[C@]12CC[C@@H]3c4ccc(O)cc4C(=O)C[C@H]3[C@@H]1CC[C@@H]2O,45% (active)
4,Cc1ccc(S(=O)(=O)NCCn2c(C)cc3ccccc32)cc1,23% (inactive)
5,Cc1ccc(-n2nnnc2SCC(=O)Nc2ccc3c(c2)COC3=O)cc1C,15% (inactive)
6,Cc1ccnc(NS(=O)(=O)c2ccc(NC(=O)Cc3cccs3)cc2)n1,38% (inactive)
7,O=C(NNC(=O)c1ccc(SCC2CCCO2)c([N+](=O)[O-])c1)c1ccc(Cl)c([N+](=O)[O-])c1 (centres undefined),0% (inactive)
8,CCCOc1ccc(-c2nn(-c3ccccc3)cc2/C=C2\SC(N)=NC2=O)cc1,36% (inactive)
9,O=C(c1cccs1)N1N=C(c2ccc(O)cc2)CC1c1ccccc1 (centres undefined),68% (inactive)
10,Cc1nnc(Oc2ccccc2F)c2ccccc12,47% (inactive)
11,O=C(Cn1ncc2c(=O)oc3ccccc3c21)Nc1nc2ccccc2s1,35% (inactive)
12,CCOC(=O)c1c(NC(=O)CSc2nnc(-c3ccccc3)o2)sc(C(C)=O)c1C,40% (inactive)
13,CCOc1ccc(Nc2oc(-c3ccccc3Cl)nc2C#N)cc1,25% (inactive)
14,COc1ccc(C)cc1-n1nnnc1SCC(=O)NC(=O)NCc1ccco1,61% (inactive)
15,CCCc1nnc2n1N=C(c1ccc(-c3cc(Cl)ccc3Cl)o1)CS2,43% (inactive)
16,COC(=O)C1=C(O)/C(=C\c2ccc(CNC(=O)C(=O)Nc3ccc(C)c(C)c3)o2)N=C1C,42% (inactive)
17,CC(C)C1Nc2c(O)cc(Cl)c([N+](=O)[O-])c2C2C=CCC21 (centres undefined),28% (inactive)
18,Cc1ccc(C)c(SCC(=O)OCC(=O)c2ccco2)c1,50% (inactive)
19,COc1ccc(N2Cc3cccc(C(=O)N4CCN(C(=O)c5ccco5)CC4)c3C2=O)cc1,29% (inactive)
20,Cc1cc(C)n2nc(SCc3cc(=O)oc4cc(O)ccc34)nc2n1,19% (inactive)
21,Cc1cc(C)c2c(c1)NC(c1cc3c(cc1Br)OCO3)C1CC=CC21 (centres undefined),42% (inactive)

# Same assay, conditions: fluorescent estrogen binding, ligand binding inhibition, at 0.1 µM, stronger effect = higher value
row,Structure (SMILES),inhibition [%]
1,CCOC(=O)c1sc(NC(=O)c2ccc3ncsc3c2)nc1C,24
2,Oc1ccc(-c2cn3cc(C(F)(F)F)ccc3n2)cc1,10
3,Oc1ccc(-c2cn3c(n2)SCC3)cc1O,22
4,COc1cc(OC)cc(C(=O)NC2CCN(C(=O)N3c4ccccc4Sc4ccccc43)CC2)c1,16
5,COc1ccc(OC)c(/C=N/c2oc(-c3ccco3)c(-c3ccco3)c2C#N)c1,31
6,COc1ccc(N=C2NC(=O)S/C2=C\c2ccc(N(C)C)cc2)cc1,4
7,O=c1[nH]c(N/N=C/c2ccc(O)cc2)nc2ccccc12,13
8,O=C(Oc1cccc(-c2cnc3ccccc3n2)c1)c1ccco1,4
9,O=C(O)c1ccc2c(c1)[C@@H]1C=CC[C@@H]1[C@H](c1ccccn1)N2,25
10,CSc1ccc(S(=O)(=O)Nc2cccc(F)c2)cc1,75
11,COc1ccc2c(c1)c(=O)oc1cc(OCC(=O)N3CCC(C)CC3)ccc12,35
12,COc1ccc(OC)c(NC(=O)CSc2nc3ccccc3c3nc4ccccc4n23)c1,16
13,CS(=O)(=O)c1ccc2nc(NC(=O)CCC(=O)c3cccs3)sc2c1,9
14,O=C(COC(=O)CCOc1ccccc1)NCc1ccco1,37
15,Nc1ccc2nc3n(c(=O)c2c1)CCC3,9
16,Cc1ccc(-c2nn(-c3ccccc3)cc2CSC(=N)N)cc1,33
17,CCCCn1c(NC(=O)CC)c(C#N)c2nc3ccccc3nc21,17
18,COc1ccc(NC(=O)C(c2ccccc2)N(C)C(=O)c2ccc(=O)[nH]c2)cc1 (centres undefined),56
19,COc1ccc(NC(=O)c2ccco2)cc1N,17

row,Structure (SMILES),inhibition [%]
1,C[C@]12CC[C@@H]3c4ccc(O)cc4C(=O)C[C@H]3[C@@H]1CC[C@@H]2O,89
2,Cc1ccc(S(=O)(=O)NCCn2c(C)cc3ccccc32)cc1,18
3,Cc1ccc(-n2nnnc2SCC(=O)Nc2ccc3c(c2)COC3=O)cc1C,2
4,Cc1ccnc(NS(=O)(=O)c2ccc(NC(=O)Cc3cccs3)cc2)n1,47
5,O=C(NNC(=O)c1ccc(SCC2CCCO2)c([N+](=O)[O-])c1)c1ccc(Cl)c([N+](=O)[O-])c1 (centres undefined),4
6,CCCOc1ccc(-c2nn(-c3ccccc3)cc2/C=C2\SC(N)=NC2=O)cc1,19
7,O=C(c1cccs1)N1N=C(c2ccc(O)cc2)CC1c1ccccc1 (centres undefined),23
8,Cc1nnc(Oc2ccccc2F)c2ccccc12,38
9,O=C(Cn1ncc2c(=O)oc3ccccc3c21)Nc1nc2ccccc2s1,7
10,CCOC(=O)c1c(NC(=O)CSc2nnc(-c3ccccc3)o2)sc(C(C)=O)c1C,32
11,CCOc1ccc(Nc2oc(-c3ccccc3Cl)nc2C#N)cc1,43
12,COc1ccc(C)cc1-n1nnnc1SCC(=O)NC(=O)NCc1ccco1,12
13,CCCc1nnc2n1N=C(c1ccc(-c3cc(Cl)ccc3Cl)o1)CS2,48
14,COC(=O)C1=C(O)/C(=C\c2ccc(CNC(=O)C(=O)Nc3ccc(C)c(C)c3)o2)N=C1C,20
15,CC(C)C1Nc2c(O)cc(Cl)c([N+](=O)[O-])c2C2C=CCC21 (centres undefined),5
16,Cc1ccc(C)c(SCC(=O)OCC(=O)c2ccco2)c1,57
17,COc1ccc(N2Cc3cccc(C(=O)N4CCN(C(=O)c5ccco5)CC4)c3C2=O)cc1,27
18,Cc1cc(C)n2nc(SCc3cc(=O)oc4cc(O)ccc34)nc2n1,19
19,Cc1cc(C)c2c(c1)NC(c1cc3c(cc1Br)OCO3)C1CC=CC21 (centres undefined),46
